HUVEC tox TNFa = cytotoxicity in TNFa-stimulated HUVEC, primary screen, cytotoxicity control for VCAM1 expression modulator project, imaging, Hoechst nuclei count; cell count reduction, % at 2 µM; HUVEC TNFalpha-stimulated, Hoechst cell count; AID 848, 2007; 93,000 compounds, 0.17% hits;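 active = cell count reduction exceeding the screen mean by over 5 SD, scaled to untreated wells per plate, cut at about 78% in these data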;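 also: cells counted after 24 h of TNF alpha exposure following the 1 h pretreatment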
Phagocytosis inh = inhibitors of macrophage phagocytosis, primary screen, imaging, J774A.1 cells, IgG beads. J774A.1 macrophage IgG-bead phagocytosis. inhibition, % at 5 µM. 110,000 compounds, 0.07% hits. AID 1029, 2008;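 active = inhibition above the mean of the plate negative controls plus 5 SD, cut at about 13% in these data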;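 also: phagocytic index as fraction of beads internalized from green versus red external bead signal; plate controls were DMSO negative control for no effect and cytochalasin-D positive control for full effect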
F-actin modifier = modifiers of F-actin cytoskeleton organization, primary screen, imaging, HUVEC, phalloidin staining, high-content imaging. HUVEC TNFa F-actin phalloidin imaging. inhibition, % at 2 µM. 91,000 compounds, 0.18% hits. AID 836, 2007;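 active = inhibition above the batch mean plus 3 SD and confirmed as a hit by visual image inspection, cut at about 30% in these data, passing the limit was not always enough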
Insulin prom inh = inhibitors of insulin promoter-driven GFP, primary screen, imaging, TRM-6 cells (human fetal islet line), eGFP reporter, cell count; reporter expression induced with tamoxifen; inhibition, % at 2 µM; 130,000 compounds, 0.9% hits;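 active = inhibition above the mean plus 3 SD, with well images judged a real hit on visual review, cut at about 60% in these data, passing the limit was not always enough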
E-sel TNF inh = E-selectin induction blockers in HUVEC – imaging, immunofluorescence, high content, primary screen. HUVEC TNFa-induced E-selectin immunofluorescence. inhibition, % at 2 µM. 120,000 compounds, 0.71% hits;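 active = inhibition above the batch mean plus 3 SD, and confirmed as a hit on visual image review, cut at about 43% in these data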;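 also: 0% = TNF-stimulated DMSO wells and 100% = unstimulated control wells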
VCAM1 TNFa inh = inhibitors of TNFa-induced VCAM1 expression, primary screen, imaging, HUVEC, TNFa stimulus, immunofluorescence; HUVEC TNFa-induced VCAM-1 immunofluorescence, high-content imaging; inhibition, % at 2 µM; 95,000 compounds, 0.48% hits; AID 802, 2007;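 active = inhibition above the batch mean plus 3 SD, with images confirmed as a hit by eye, cut at about 37% in these data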;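 also: 0% = TNF-stimulated DMSO wells and 100% = unstimulated control wells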
Active calls of the source: *. Compounds with a hit are over-represented: about 1.6% of the library has one in this group of screens.

Results for COc1cc(-c2nnc3n2N=C(c2ccccc2)CS3)cc(OC)c1OC ?
HUVEC tox TNFa: -2; Phagocytosis inh: 2; F-actin modifier: -41; E-sel TNF inh: -50; VCAM1 TNFa inh: 54*

What do the screens show for `OC1(c2ccccc2)C/C(=N\n2cnnc2)C=C1c1ccccc1` (centres undefined)?
HUVEC tox TNFa: -8; Phagocytosis inh: -1; F-actin modifier: -2; Insulin prom inh: 17; E-sel TNF inh: 0; VCAM1 TNFa inh: -7

How did CCC(SCC(=O)OC)C(=O)Nc1nnc(C(C)C)s1 (centres undefined) do in these assays?
HUVEC tox TNFa: -28; Phagocytosis inh: 0; F-actin modifier: 19; E-sel TNF inh: 67*; VCAM1 TNFa inh: 3

What do the screens show for `CN(CC(=O)NCc1ccncc1)S(=O)(=O)c1ccccc1`?
HUVEC tox TNFa: -14; F-actin modifier: 6; Insulin prom inh: -19; E-sel TNF inh: 14; VCAM1 TNFa inh: 2

Results for Cc1ccc(C)c(SCC(=O)NC(=O)Nc2ccc3c(c2)OCCO3)c1 ?
Phagocytosis inh: -10; Insulin prom inh: 80*; E-sel TNF inh: -7

How did CCN(CC)C(=O)Nc1ccc(C(=O)OC)cc1 do in these assays?
HUVEC tox TNFa: -53; Insulin prom inh: 83*; E-sel TNF inh: 11; VCAM1 TNFa inh: 0

What do the screens show for `COc1ccc(OC)c(-n2c(SCC(=O)N3CCc4ccccc43)nc3c(c2=O)SCC3)c1`?
Insulin prom inh: 70*; E-sel TNF inh: 20

Results for Cc1nc2ccc(S(=O)(=O)NCC(=O)N3CCc4ccccc4C3)cc2s1 ?
HUVEC tox TNFa: 0; Phagocytosis inh: -1; F-actin modifier: -4; Insulin prom inh: -244; E-sel TNF inh: -71; VCAM1 TNFa inh: 18

What do the screens show for `COc1cc(OC)c(NS(=O)(=O)c2ccc(Cl)c(C(=O)OC(C)C(=O)N3CCCC3)c2)cc1Cl` (centres undefined)?
Phagocytosis inh: -9; Insulin prom inh: -43

Results for Cc1ccc(Nc2nc(CSc3nnnn3C)cs2)cc1 ?
HUVEC tox TNFa: -25; Phagocytosis inh: -1; F-actin modifier: 23; Insulin prom inh: inconclusive; E-sel TNF inh: 15; VCAM1 TNFa inh: 96*

What do the screens show for `CCOC(=O)N1CCN(C(=O)CCN2C(=O)COc3ccccc32)CC1`?
HUVEC tox TNFa: -12; Phagocytosis inh: 2; F-actin modifier: -2; Insulin prom inh: 79*; VCAM1 TNFa inh: 3

How did COc1cccc(CNc2ccc(F)c(Cl)c2)c1 do in these assays?
HUVEC tox TNFa: 6; Phagocytosis inh: 0; F-actin modifier: -2; Insulin prom inh: 7; E-sel TNF inh: 100*; VCAM1 TNFa inh: 14

Results for CCN1C(=O)C(O)(CC(=O)c2ccc(-n3cccc3)cc2)c2ccccc21 (centres undefined) ?
E-sel TNF inh: -26

Results for O=C(Cn1cccc1C(=O)c1ccccc1)NCc1ccco1 ?
HUVEC tox TNFa: -14; Phagocytosis inh: -3; F-actin modifier: -4; Insulin prom inh: -57; VCAM1 TNFa inh: -10

Results for C=CC(C)(C)c1cc2cc3ccoc3cc2oc1=O ?
Insulin prom inh: -43

How did COc1ccc(NC(=O)CN2CCN(C3c4ccccc4-c4ccccc43)CC2)cc1 do in these assays?
HUVEC tox TNFa: 10; Phagocytosis inh: 1; F-actin modifier: -12; Insulin prom inh: 34; E-sel TNF inh: -30; VCAM1 TNFa inh: -4

How did COc1ccc(OC)c(C(=O)c2coc3ccc(O)cc23)c1 do in these assays?
HUVEC tox TNFa: -30; Phagocytosis inh: -1; F-actin modifier: 61*; E-sel TNF inh: -12; VCAM1 TNFa inh: 8

Results for CC(C)CCN1CC(O)=C(c2nc3ccccc3[nH]2)C1=N ?
HUVEC tox TNFa: -12; F-actin modifier: 4; Insulin prom inh: 14; E-sel TNF inh: 21; VCAM1 TNFa inh: 6

What do the screens show for `CC(C)CC(c1nnnn1CCc1ccccc1)N1CCC(C(N)=O)CC1` (centres undefined)?
HUVEC tox TNFa: -7; F-actin modifier: 17; Insulin prom inh: 100*; E-sel TNF inh: -9; VCAM1 TNFa inh: -8

How did COc1ccc(OC)c(S(=O)(=O)N2CCCCC2C(=O)N2CCN(c3ccccn3)CC2)c1 (centres undefined) do in these assays?
Phagocytosis inh: -2; Insulin prom inh: 0; E-sel TNF inh: -9

Results for Cn1c(CNc2ccccc2)nc2ccccc21 ?
HUVEC tox TNFa: -6; Phagocytosis inh: 1; F-actin modifier: -14; Insulin prom inh: 11; VCAM1 TNFa inh: 23

How did Cc1cccc(C(C)C)c1NC(=O)COC(=O)Cc1ccsc1 do in these assays?
Phagocytosis inh: -7

Results for CCC(=O)Nc1ccc(NC(=O)c2ccccc2Cl)nc1 ?
HUVEC tox TNFa: 62; Phagocytosis inh: 0; F-actin modifier: -9; Insulin prom inh: -112; E-sel TNF inh: 5; VCAM1 TNFa inh: 30

What do the screens show for `O=C(NCCOc1ccccc1F)c1cc(F)c(F)cc1Cl`?
Phagocytosis inh: -5; Insulin prom inh: -44; E-sel TNF inh: -7

Results for CNCc1ccccc1Sc1ccc(OC)c(OC)c1 ?
HUVEC tox TNFa: -15; Phagocytosis inh: -2; F-actin modifier: 11; E-sel TNF inh: -42; VCAM1 TNFa inh: 14

Results for CCC(=O)N1c2ccc(S(=O)(=O)CCC(=O)N3CCn4c3nc3ccccc34)cc2CC1C (centres undefined) ?
HUVEC tox TNFa: 84*; F-actin modifier: -51; Insulin prom inh: 6; E-sel TNF inh: -22; VCAM1 TNFa inh: 83*

How did CCOC(=O)c1c(NC(=O)COC)sc2c1CCCC2 do in these assays?
HUVEC tox TNFa: -12; Phagocytosis inh: 2; F-actin modifier: -2; Insulin prom inh: -12; E-sel TNF inh: 53*; VCAM1 TNFa inh: 20

How did CCOC(=O)C1CCN(C(=O)CSc2n[nH]c(=O)[nH]c2=O)CC1 do in these assays?
HUVEC tox TNFa: -10; Phagocytosis inh: 0; F-actin modifier: 12; Insulin prom inh: 81*; E-sel TNF inh: -43; VCAM1 TNFa inh: -8

How did Cc1ccccc1Cn1nc(C)c(NC(=O)C2c3ccccc3Oc3ccccc32)c1C do in these assays?
Phagocytosis inh: -3; Insulin prom inh: -4

What do the screens show for `CNC(=O)c1ccccc1NC(=O)c1ccco1`?
F-actin modifier: 34*; Insulin prom inh: -110; E-sel TNF inh: 4; VCAM1 TNFa inh: 6

How did C=CCn1c(C(CC(C)C)CC(C)O)n[nH]c1=S (centres undefined) do in these assays?
Phagocytosis inh: 3; Insulin prom inh: inconclusive

What do the screens show for `CC(C)c1nc(-c2ccccc2)c(-c2ccccc2)[nH]1`?
HUVEC tox TNFa: -11; Phagocytosis inh: -1; F-actin modifier: -9; Insulin prom inh: 87*; E-sel TNF inh: 3; VCAM1 TNFa inh: 10

How did COc1ccc(Cl)cc1NC(=O)Nc1cccc([N+](=O)[O-])c1C do in these assays?
HUVEC tox TNFa: -14; Phagocytosis inh: 3; F-actin modifier: -9; Insulin prom inh: -24; E-sel TNF inh: -8; VCAM1 TNFa inh: -18

Results for COc1ccc(Nc2nc(N)nc(CSc3nncn3C)n2)cc1 ?
HUVEC tox TNFa: -14; Phagocytosis inh: 0; F-actin modifier: 13; Insulin prom inh: 77*; E-sel TNF inh: -8; VCAM1 TNFa inh: 0
